The list is not random: actives were taken first. Their share in the collection is about 4.6%.
D1 PAM: Potentiators of Human D1 Dopamine Receptor: qHTS; HEK293 TREx D1 cells, calcium flux, dopamine EC20 potentiation; potentiation, % at 10 µM; hit rate 0.036% among 360,000; AID 504651, 2011; in the data active = potentiation above about 30%
Target sequence (P21728 whole entry, looked up): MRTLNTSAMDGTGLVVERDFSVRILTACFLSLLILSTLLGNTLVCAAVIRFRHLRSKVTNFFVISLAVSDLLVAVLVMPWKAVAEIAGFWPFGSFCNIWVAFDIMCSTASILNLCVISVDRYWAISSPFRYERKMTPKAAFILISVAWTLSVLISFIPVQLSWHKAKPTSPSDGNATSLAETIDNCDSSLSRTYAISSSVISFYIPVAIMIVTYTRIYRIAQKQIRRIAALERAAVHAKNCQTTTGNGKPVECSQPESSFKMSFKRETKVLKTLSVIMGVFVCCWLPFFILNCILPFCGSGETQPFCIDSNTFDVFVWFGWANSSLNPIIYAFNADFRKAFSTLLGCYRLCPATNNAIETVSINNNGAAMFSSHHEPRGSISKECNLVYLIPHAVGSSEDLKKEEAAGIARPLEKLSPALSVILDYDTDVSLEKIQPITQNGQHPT
D1 antagonist: Antagonist of Human D 1 Dopamine Receptor: qHTS | D(1A) dopamine receptor (Homo sapiens), P21728 | HEK293 TREx D1 cells, calcium flux, dopamine EC80; hits give low values | activity change, negative = inhibition, % at 10 µM | hit rate 3.2% among 360,000 | AID 504652, 2011; in the data active = activity change below about -30%
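Kinetic fluorescence of a calcium dye serves as the read-out. D1-expressing Hek293 Trex cells, induced overnight at 30 C, are exposed to compound for 180 s before an EC80 dopamine addition, then read 180 s further.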
D1 ag: Allosteric Agonists of the Human D1 Dopamine Receptor: qHTS. HEK293 T-REx D1 cells, calcium flux, agonist mode. activation, % at 2 µM. hit rate 1% among 360,000
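Inducible HEK293 T-REx D1 cells, force-coupled to calcium signalling, were plated at 4000 cells/well with tetracycline and held overnight at 30 C. After no-wash calcium dye loading, compound-evoked calcium rise over 180 s flagged agonists.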
TRHR ag: qHTS for Small Molecule Agonists and Allosteric Enhancers of Human TRH Receptor: Primary Screen for Agonists. TRHR cells, calcium flux fluo-8, FDSS agonist mode. activation, % at 2 µM. hit rate 0.18% among 360,000
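Fluo-8-loaded TRHR cells; 10 s baseline, compound added, kinetic Ca2+ fluorescence read 1/s, agonist mode.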
TRHR PAM: qHTS for Small Molecule Agonists and Allosteric Enhancers of Human TRH Receptor: Primary Screen for Enhancers; Thyrotropin-releasing hormone receptor (Homo sapiens), P34981; TRHR cells, fluo-8 calcium fluorescence, EC20 TRH enhancement; enhancement, % at 2 µM; hit rate 0.66% among 360,000; in the data active = enhancement above about 30%
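Enhancer read-out: after compound pinning and an initial kinetic agonist-mode read, an EC20 of TRH (10 nM final) was injected and fluo-8 calcium signal (Ex 480/Em 530) followed at 1 s/cycle for 100 cycles in TRHR-expressing cells.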
Of the large screens only hits and unclear results are named; the others gave an inactive call; ! = not active in a repeat. Rule as the data show it, unless noted: active = activation above about 30%; inactive = the rest.

Cc1cccc(NC(=O)c2ccccc2OCC(=O)N2CCCC2)c1C	none
O=C(NC1CCN(Cc2ccc(Cl)cc2)CC1)c1cn(-c2ccccc2)nc1-c1cccnc1	D1 antagonist -50 (no result: D1 PAM)
COc1ccc(NC(=O)CC2C(=O)N(c3ccc(C)cc3)C(=O)N2Cc2cccnc2)cc1 (stereo not given)	none
COc1nnc(-c2ccc(C)c(S(=O)(=O)NC(C)C)c2)c2ccccc12	none
CCN(Cc1ccccc1)C(=O)c1cccc(S(=O)(=O)N2CCN(c3ccccc3)CC2)c1	none
Cc1ccc(-c2nnc(Nc3ccc(O)cc3)c3ccccc23)cc1S(=O)(=O)N1CCCCC1	TRHR PAM 30
COc1ccc(CCNC(=O)CN(c2ccccc2OC)S(=O)(=O)c2ccc(C)cc2)cc1	D1 antagonist -36!, D1 ag 37!
CCNC(=O)/C(=C\c1ccc2c(c1)OCO2)NC(=O)c1ccc(Br)cc1	none
O=C(Nc1nc(-c2ccccc2)cs1)c1cccs1	none
COc1ccc(OC)c(/C=N/NC(=O)c2cc[n+](CC(=O)c3ccccc3)cc2)c1	none
Cc1cccnc1N(C(=O)Nc1ccccc1)C1=NCC(C)(C)S1	none
COc1cccc(NC(=O)CSc2nnc3c(n2)[nH]c2ccc(C)cc23)c1	D1 antagonist -84
COc1cccc(NC(=O)COc2cccc(-n3cnnn3)c2)c1	none
COc1cc2c(cc1OC)C(COc1ccc3c(C)cc(=O)oc3c1)N(C(=O)c1ccccc1F)CC2 (stereo not given)	none
O=C(Nc1cc(Cl)ccc1Cl)c1ccc(-c2ccccc2)cc1	D1 antagonist -34
COc1ccc(NC(=O)Cn2c(=O)c3cc(Cl)ccc3n3nncc23)cc1	none
Cc1ccc2c(c1)Sc1ccccc1CC2=O	D1 antagonist -48
Cc1ccc(C[C@H](C(=O)O)N2C(=O)c3ccc(C(=O)O)cc3C2=O)cc1	none
COc1ccc(-n2c(NCCN(C)C)nc3sc4c(c3c2=O)CCCCC4)cc1	D1 ag 56
Cc1ccc(C(=O)C2CCN(S(=O)(=O)c3ccccc3C(=O)O)CC2)cc1	none
CN(CC1COc2ccccc2O1)C(=O)c1cc(COc2c(F)cccc2F)on1 (stereo not given)	D1 antagonist -46
Cc1ccc(-n2ncc3c(NCCCn4ccnc4)ncnc32)cc1C	D1 antagonist -60
COc1ccc(C(=O)NC(CO)c2nnc(SCc3ccc(Cl)c(Cl)c3)n2C)cc1 (stereo not given)	D1 antagonist -33.7
O=C(O)CCc1nc2ccccc2n(CCc2ccccc2)c1=O	none
Cc1ccc(NS(=O)(=O)c2ccc3c(c2)[C@H]2C=CC[C@H]2[C@@H](c2ccc(F)cc2)N3)cc1C	none
O=S(=O)(Cc1ccc(Cl)cc1)N1CCCC1	D1 antagonist -74
CCCCNC(=O)c1sc(=S)n2c1[nH]c(=O)c1ccccc12	D1 ag 30
COc1ccc(Cn2c(N)c(C#N)c3nc4ccccc4nc32)cc1	none
CCCOc1ccc(NC(=O)CC2C(=O)N(CC)C(=S)N2Cc2cccs2)cc1 (stereo not given)	none
Cc1ccc(C)c(NC(=O)Cn2nc(-c3ccccc3)nc2-c2ccccc2)c1	D1 antagonist -33
Cc1cccc(-n2ccnc2SCC(=O)Nc2ccccc2C(F)(F)F)c1	D1 antagonist -40.0
CC(=O)N1CCn2c3c(c4cc(C)ccc42)CCCC31 (stereo not given)	none
Cc1cc(Nc2ccccc2)nc(-c2ccccc2O)n1	D1 antagonist -44.9
Cc1noc(C)c1C(=O)Nc1nccs1	none
COc1ccc([C@H]2CC(=O)C=C(c3cc(OC)ccc3OC)C2)cc1	D1 antagonist -35
Cn1nc(C(F)(F)F)c(-c2ccc(F)cc2)c1NC(=O)c1ccco1	none
COc1ccc(/C=N/NC(=O)c2nnn(-c3nonc3N)c2-c2cccc(OC)c2)cc1	D1 ag 99
O=C(Nc1ccccc1)Nc1cc(Cl)cc(Cl)c1	none
CCOc1ccc(NC(=O)CSc2oc(-c3cccs3)nc2S(=O)(=O)c2ccc(Cl)cc2)cc1	none
CCCCCC(O)(CCN1CCCCC1)c1ccc(OCC)cc1 (stereo not given)	D1 ag 35
Cc1ccsc1C(=O)N1CC=C(c2ccccc2)CC1	D1 antagonist -31
O=C(C1CC1)N1CCc2cc(Br)cc(S(=O)(=O)NCc3ccco3)c21	D1 antagonist -31.2
C=CCn1c(Cc2nc3ccc(Cl)cc3[nH]2)n[nH]c1=S	none
O=C(O)CCc1nn2c3ccccc3nc2n(CCN2CCCCC2)c1=O	D1 antagonist -31
